MITF TRPM1 inh: inhibitors of MITF-dependent TRPM1 promoter reporter, primary screen, cell-based, SK-MEL-5, single point, luciferase; SK-MEL-5 TRPM1 promoter luciferase, 24 h; inhibition, % at 12.5 µM; 330,000 tested, 0.83% active;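 active = mean inhibition across replicates of 60% or more, whatever share of single replicates reaches that level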
CF NFkB inh: inhibitors of PAF-induced NF-kB signaling, primary screen, cell-based, GFP fluorescence, uHTS | KKLEB NF-kB-GFP reporter, GFP fluorescence overnight | inhibition, % at 5 µM | 360,000 tested, 0.86% active | AID 588850, 2011;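 active = at least 50% inhibition at 5 µM, scaled per plate between neutral and stimulator controls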;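 also: PAF is a Pseudomonas aeruginosa culture filtrate used as stimulus; plate controls were PAF-stimulated DMSO wells for no effect and unstimulated DMSO wells for full effect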
Peg3 prom inh: Peg3 promoter-driven luciferase inhibitors, primary screen, cell-based, HeLa, luciferase luminescence. 360,000 tested, 1.7% active. HeLa PEG-Prom luciferase reporter, overnight. inhibition, % at 20 µM. AID 588405, 2011;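 active = inhibition of at least 50% at 20 µM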
ABHD5 PLIN5 PPI: ABHD5-PLIN5 interaction inhibitors, primary screen, cell lysate, split luciferase complementation, luminescence; Split G. princeps luciferase complementation, 4 h; inhibition, % at 4 µM; 360,000 tested, 0.78% active; AID 602281, 2012;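 active = inhibition above the mean inhibition across every tested compound plus 3 SD, cut at about 22% in these data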;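 also: 0% = DMSO only wells and the 100% control is not disclosed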
Target sequence (Q00G26 whole entry, looked up): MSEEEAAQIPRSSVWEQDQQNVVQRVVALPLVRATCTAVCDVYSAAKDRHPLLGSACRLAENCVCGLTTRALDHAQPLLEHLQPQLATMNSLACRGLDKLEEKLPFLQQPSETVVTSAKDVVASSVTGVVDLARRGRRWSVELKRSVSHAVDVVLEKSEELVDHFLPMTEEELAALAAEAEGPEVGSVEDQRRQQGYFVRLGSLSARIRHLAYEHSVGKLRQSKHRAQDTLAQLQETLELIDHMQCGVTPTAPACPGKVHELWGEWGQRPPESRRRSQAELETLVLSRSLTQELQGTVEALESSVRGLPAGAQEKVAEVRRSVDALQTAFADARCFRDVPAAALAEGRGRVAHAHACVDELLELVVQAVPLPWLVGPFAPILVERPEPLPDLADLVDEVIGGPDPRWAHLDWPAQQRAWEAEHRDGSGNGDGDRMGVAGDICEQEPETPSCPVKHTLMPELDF
Target sequence (Q8WTS1 whole entry, looked up): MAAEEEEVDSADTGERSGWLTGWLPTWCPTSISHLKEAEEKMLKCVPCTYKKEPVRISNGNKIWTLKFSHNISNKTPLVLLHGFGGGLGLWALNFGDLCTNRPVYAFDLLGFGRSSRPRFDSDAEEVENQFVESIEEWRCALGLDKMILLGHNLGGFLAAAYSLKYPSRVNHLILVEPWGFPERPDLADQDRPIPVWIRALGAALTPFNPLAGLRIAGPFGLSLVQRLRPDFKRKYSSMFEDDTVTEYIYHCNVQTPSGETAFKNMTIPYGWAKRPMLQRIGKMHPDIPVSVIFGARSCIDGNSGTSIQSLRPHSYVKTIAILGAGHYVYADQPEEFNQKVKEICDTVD
KKLEB cytotox: cytotoxicity in KKLEB CF airway cells, primary screen, cytotoxicity control for CF NF-kB inhibitor project, cell-based, uHTS, fluorescence assay plates; KKLEB CF airway cells viability, ATPlite luminescence, overnight; active compounds read low; cells stimulated with P. aeruginosa culture filtrate; activity change (cytotoxicity), % at 5 µM; 360,000 tested, 0.36% active; AID 602141, 2011;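 active = corrected activity change at or below -50% at 5 µM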
HIF-2a inh: HIF-2a reporter inhibitors, primary screen, luminescence, 786-0 RCC cells; 360,000 tested, 0.72% active; inhibition, % at 18.8 µM; 786-0 RCC cells HIF-2a reporter, luciferase luminescence, overnight;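 active = inhibition of the luminescence signal of 40% or more relative to plate controls, in a single-dose primary screen at 18.75 µM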
An asterisk follows results filed as active. An excerpt weighted towards active compounds, which were near 3% of everything screened.

For Clc1cccc(OCCN2CCN(CCOc3cccc(Cl)c3)CC2)c1 the results were MITF TRPM1 inh 9.1, CF NFkB inh 7.8, Peg3 prom inh 35.0, ABHD5 PLIN5 PPI 22.8*, KKLEB cytotox -18.7 and HIF-2a inh 19.4.
`CN(C)C(=S)SCC(=O)Nc1ccc(Cl)cc1Cl` gave MITF TRPM1 inh -21.1, CF NFkB inh -9.7, Peg3 prom inh -107.7, ABHD5 PLIN5 PPI -1.0, KKLEB cytotox -11.8 and HIF-2a inh -118.1.
Screening Cc1ccc(NC(=O)CSc2nnnn2-c2ccc3c(c2)OCO3)cc1C returned MITF TRPM1 inh 11.5, CF NFkB inh 64.7*, Peg3 prom inh 33.3, ABHD5 PLIN5 PPI -0.4, KKLEB cytotox -54.0* and HIF-2a inh 13.3.
`O=C(O)C(=Cc1ccccc1[N+](=O)[O-])c1ccc2c(c1)OCO2` gave CF NFkB inh 6.7, Peg3 prom inh -50.5, ABHD5 PLIN5 PPI -5.3, KKLEB cytotox -8.0 and HIF-2a inh -48.9.
COc1ccc(C=CC(=O)c2ccc(OC)c(OC)c2)cc1O was read as CF NFkB inh 35.1, Peg3 prom inh -52.1, ABHD5 PLIN5 PPI 14.8, KKLEB cytotox -9.0 and HIF-2a inh -7.7.
For Cc1cc(C)n(-c2nc(NCCCN(C)C)c3c4c(sc3n2)CCCC4)n1 the results were CF NFkB inh 21.1, Peg3 prom inh 48.3, ABHD5 PLIN5 PPI 17.1, KKLEB cytotox -21.1 and HIF-2a inh -131.8.
`C[C@@H]1COc2cc(N3CCN(Cc4ccccc4F)CC3)ccc2S(=O)(=O)N1` gave ABHD5 PLIN5 PPI -4.6 and HIF-2a inh -5.3.
Cc1ccc(N=C2NC(=O)/C(=C/c3cn(C)c4ccccc34)S2)cc1C was read as MITF TRPM1 inh 2.2, CF NFkB inh 53.2*, Peg3 prom inh -5.0, ABHD5 PLIN5 PPI -8.4, KKLEB cytotox 0.2 and HIF-2a inh -45.4.
`CC(=O)c1ccc(NC(=O)CN(c2c(C)cccc2C)S(C)(=O)=O)cc1` gave MITF TRPM1 inh -34.8, CF NFkB inh 5.8, Peg3 prom inh -131.9, ABHD5 PLIN5 PPI 5.5, KKLEB cytotox -7.5 and HIF-2a inh -160.2.
For COc1ccc(/C=C(\C#N)C(=O)NC(C)c2ccccc2)cc1O (stereo unspecified) the results were MITF TRPM1 inh -9.0, CF NFkB inh 11.3, Peg3 prom inh -1.6, ABHD5 PLIN5 PPI 12.4, KKLEB cytotox 4.8 and HIF-2a inh 0.2.
For S=c1[nH]nc(C2CCCCC2)n1/N=C/c1ccncc1 the results were MITF TRPM1 inh -3.4, CF NFkB inh 84.8*, Peg3 prom inh 2.4, ABHD5 PLIN5 PPI -3.4, KKLEB cytotox -11.9 and HIF-2a inh 10.6.
CCOc1ccc(-n2c(-c3ccccc3)c[n+]3c2CCC3)cc1 was read as MITF TRPM1 inh 32.5, CF NFkB inh 6.4, Peg3 prom inh 2.2, ABHD5 PLIN5 PPI -4.0, KKLEB cytotox -9.0 and HIF-2a inh 9.8.
Screening O=C(CCN1CCOCC1)c1ccc2c(c1)OCCO2 returned MITF TRPM1 inh 2.2, CF NFkB inh -14.5, Peg3 prom inh -10.4, ABHD5 PLIN5 PPI 10.9, KKLEB cytotox 2.7 and HIF-2a inh 6.0.
Screening O=C(N/N=C/c1coc2ccccc2c1=O)c1cc(Br)ccc1O returned MITF TRPM1 inh 8.0, CF NFkB inh 22.5, Peg3 prom inh 10.2, ABHD5 PLIN5 PPI -2.4, KKLEB cytotox -9.1 and HIF-2a inh 6.2.
Screening O=C1c2ccccc2C(=O)C1c1ccnc2ccccc12 returned MITF TRPM1 inh 36.3, CF NFkB inh -134.3, Peg3 prom inh 83.1*, ABHD5 PLIN5 PPI 6.3, KKLEB cytotox -70.5* and HIF-2a inh 23.8.
For O=C(COc1ccccc1/C=C\c1nc(O)c([N+](=O)[O-])c(=O)[nH]1)Nc1ccccc1 the results were MITF TRPM1 inh -10.2, CF NFkB inh -13.7, Peg3 prom inh -4.6, ABHD5 PLIN5 PPI 22.8*, KKLEB cytotox 3.3 and HIF-2a inh -24.6.
For CN(c1ccccc1)S(=O)(=O)c1cccc(NC(=O)c2ccc3ncsc3c2)c1 the results were MITF TRPM1 inh 15.7, CF NFkB inh 0.8, Peg3 prom inh 57.4*, ABHD5 PLIN5 PPI 1.5, KKLEB cytotox -0.1 and HIF-2a inh 8.8.
Screening CCCCCc1cc(=O)oc2c(C(CCN(CC)CC)c3ccc(OC)cc3)c(OC)cc(OC)c12 (stereo unspecified) returned MITF TRPM1 inh 81.2*, CF NFkB inh 2.9, Peg3 prom inh 101.0*, ABHD5 PLIN5 PPI 11.9, KKLEB cytotox -8.3 and HIF-2a inh 18.8.
Cc1ccc(/C=C/C(=O)Nc2ccc([N+](=O)[O-])cc2)o1 was read as MITF TRPM1 inh -50.3, CF NFkB inh -18.2, Peg3 prom inh -12.9, ABHD5 PLIN5 PPI 28.8*, KKLEB cytotox -7.0 and HIF-2a inh -316.0.
For COc1cc2nc(N(CCCN(C)C)C(=O)c3ccc(C(=O)c4ccccc4)cc3)sc2cc1OC the results were MITF TRPM1 inh 2.6, CF NFkB inh 6.0, Peg3 prom inh -25.1, ABHD5 PLIN5 PPI 16.0, KKLEB cytotox -8.8 and HIF-2a inh 3.9.
For CCOC(=O)COc1ccc(S(=O)(=O)N2CCN(C(=O)OCC)CC2)cc1 the results were MITF TRPM1 inh 8.5, CF NFkB inh 2.2, Peg3 prom inh 8.7, ABHD5 PLIN5 PPI -4.8, KKLEB cytotox -5.5 and HIF-2a inh 17.0.
Screening CCN(C(=O)CN1C(=O)NC(c2ccccc2)(c2ccc(C)c(C)c2)C1=O)C1CCCCC1 (stereo unspecified) returned MITF TRPM1 inh 16.9, CF NFkB inh 14.9, Peg3 prom inh 24.0, ABHD5 PLIN5 PPI -4.5, KKLEB cytotox 7.6 and HIF-2a inh 15.0.
Cc1cc(C)cc(NC(=O)NCC2CCN(Cc3cc(C)ccc3C)CC2)c1 was read as MITF TRPM1 inh 3.8, CF NFkB inh 6.3, Peg3 prom inh 84.3*, ABHD5 PLIN5 PPI -4.6, KKLEB cytotox -17.5 and HIF-2a inh 21.8.
`Cn1c(=O)c(C(=O)NNC(=O)c2cccc(Cl)c2)c(O)c2ccccc21` gave MITF TRPM1 inh 19.2, CF NFkB inh 72.8*, Peg3 prom inh 63.6*, ABHD5 PLIN5 PPI 2.6, KKLEB cytotox -23.9 and HIF-2a inh 12.6.
Screening CCc1ccc2c(c1)C1(NN=C(c3ccc(C)cc3)S1)C(=O)N2 (stereo unspecified) returned MITF TRPM1 inh -1.1, CF NFkB inh 1.8, Peg3 prom inh 48.0, ABHD5 PLIN5 PPI -39.4, KKLEB cytotox -11.8 and HIF-2a inh 89.3*.

Screening data from PubChem.
